Vif-A3G inh = inhibitors of Vif-APOBEC3G interaction | Q9HC16 | HeLa A3G-eYFP + Vif (tagged APOBEC3G with the HIV-1 protein that degrades it), YFP fluorescence, overnight | Potency, µM (titrated, usually from 46.1 µM), for the others: top-dose activity, negative = active, most hits filed as inhibitors | 0.076% of 410,000 active; further: on the % scale 0 is the no-effect control and ±100 the full control effect; nearly all actives have a fitted effect of over 60% in size
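Read-out is eYFP fluorescence (Ex 488/Em 500-530) from Vif-expressing HeLa A3G-eYFP cells; more signal means A3G escaped Vif-mediated degradation. Cells plated overnight, compound pinned in, incubated overnight at 37 deg C.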
Epigenetic reg = derepresses silenced GFP reporter in murine cells | 0.2% of 280,000 active | Potency, µM (top dose mostly 53.9 µM), for inactives: at the highest dose GFP activation, usual class: activators | AID 1865 | murine LDR cells, GFP reporter derepression, 30 h; further: % of control where 0% means no effect; nearly all actives have a fitted effect of over 60% in size
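Murine LDR cells carrying a silenced, genomically integrated CMV-driven GFP reporter were exposed to compound for 30 hours at 37 C. After PBS washes, GFP-positive cells (20–120 um objects) were counted by laser-scanning microplate cytometry.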
PINK1 modulator = changes PINK1 expression; PINK1 immunofluorescence, high-content cytometry, 24 h; Potency, µM (series often up to 76.6 µM), for inactives: at the top dose activation (PINK1 increase), most hits filed as activators; 0.2% of 410,000 active; AID 624263; active means well fitted activation curve with a large enough effect; inconclusive means small, poorly fitted or top-dose-only effect; cell line not stated here; further: % of control where 0% means no effect; nearly all actives have a fitted effect of over 65% in size
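Stable cell line treated 24 h with compounds at 5 concentrations (CCCP controls), then fixed and immunostained for PINK1 plus nuclear and cell stains; PINK1 immunofluorescence quantified by laser-scanning microplate cytometry.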
Vif-A3F inh = inhibitors of Vif-A3F interaction; AID 602313; 0.2% of 390,000 active; Potency, µM (titrated, usually from 46.1 µM), without a hit: top-dose activity, negative = active; HeLa A3F-eYFP + Vif (tagged APOBEC3F with the HIV-1 protein that degrades it), YFP fluorescence increase; further: % of control where 0% means no effect; nearly all actives have a fitted effect of over 65% in size
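HeLa cells stably expressing Vif plus C-terminally eYFP-tagged A3F were seeded, incubated overnight at 37 deg C, dosed with compound, incubated overnight again at 37 deg C. Yellow fluorescence (Ex 488/Em 500-530) reported blocked Vif-mediated A3F-eYFP degradation.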
GLS inhibitor = glutaminase GLS (human) inhibition. GLS enzymatic activity, qHTS titration. Potency, µM (doses to about 45.5 µM), for inactives: top-dose activity change, negative = inhibition, actives largely listed as inhibitors. 0.21% of 410,000 active; further: on the % scale 0 is the no-effect control and ±100 the full control effect
Target sequence (O94925 whole entry, looked up): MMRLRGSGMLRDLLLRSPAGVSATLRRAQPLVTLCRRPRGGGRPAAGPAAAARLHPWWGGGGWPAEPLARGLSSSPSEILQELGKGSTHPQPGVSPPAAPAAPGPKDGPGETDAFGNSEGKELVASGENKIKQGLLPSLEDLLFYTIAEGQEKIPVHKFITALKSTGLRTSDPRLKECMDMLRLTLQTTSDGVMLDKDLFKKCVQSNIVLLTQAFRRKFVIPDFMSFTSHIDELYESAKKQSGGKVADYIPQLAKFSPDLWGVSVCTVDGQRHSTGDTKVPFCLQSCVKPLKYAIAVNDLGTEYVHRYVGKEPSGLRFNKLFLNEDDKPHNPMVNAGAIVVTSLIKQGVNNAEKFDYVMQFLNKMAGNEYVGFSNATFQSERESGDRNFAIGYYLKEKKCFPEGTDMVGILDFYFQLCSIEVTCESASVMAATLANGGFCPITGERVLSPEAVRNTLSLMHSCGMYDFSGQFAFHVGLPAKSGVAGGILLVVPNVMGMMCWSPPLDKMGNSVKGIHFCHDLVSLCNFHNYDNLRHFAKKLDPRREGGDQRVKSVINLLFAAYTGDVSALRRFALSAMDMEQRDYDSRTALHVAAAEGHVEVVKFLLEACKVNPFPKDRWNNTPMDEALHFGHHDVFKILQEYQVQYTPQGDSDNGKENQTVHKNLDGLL
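Two-point fluorescence kinetic (t0, 30 min RT) for hKGA; glutamate detected via glutamate oxidase–HRP–Amplex Red. Substrate: 1 mM L-glutamine solution; buffer 45 mM KH2PO4, pH 8.2.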
Active calls of the source: *; ? = inconclusive; nt = no result given; [ ] = dose if it differs, or a comment. The list is not random: actives were taken first. Their share in the collection is about 0.7%. Unless noted, the call rests on the fitted dose curve; in most records, active means well fitted curve in the direction sought with a large enough effect; inconclusive means small, poorly fitted or top-dose-only effect, or another doubt; inactive means no such curve, though single readings can be large; an effect the other way counts as inactive or inconclusive. Potency means the concentration at half of the fitted maximal effect.

SMILES | Vif-A3G inh | Epigenetic reg | PINK1 modulator | Vif-A3F inh | GLS inhibitor
O=c1[nH]c(=O)n(Cc2ccccc2)c(O)c1C=NCCCO | -2% | -1% | nt | -11% | nt
c1ccc2c(c1)-c1cccc3cccc-2c13 | -2% | nt | 12% | -3% | 4%
CCCCn1c(O)c(/C=C2/C=CC=N2)c(=O)[nH]c1=O | 10µM* | -1% | 4% | ? | 1%
O=c1[nH]c(=O)n(Cc2ccccc2Cl)c(O)c1/C=C1/C=CC=N1 | ? | ? | 5% | 8.9µM* | -14%
C=CCn1c(O)c(/C=C2/C=CC=N2)c(=O)[nH]c1=O | ? | 5% | 10% | -15% | 0%
C=CCC1=C(C)C(OC(=O)C2C(C=C(C)C)C2(C)C)CC1=O (stereo not drawn) | nt | nt | nt | nt | -14%[99.4 µM]
Cn1cccc1/C=C1\C(=O)NC(=O)N(Cc2ccccc2Cl)C1=O | -24% | 15% | 11% | 11µM* | -1%
COCCOC(=O)c1c(C)n(C)c2ccc(OC(=O)N(C)C)cc12 | 0% | -9% | 5.6µM* | 2% | -11%
CCC(N)CCc1c[nH]c2ccccc12 (stereo not drawn) | nt | nt | nt | nt | 52%[99.4 µM]
CCCCn1c(N)c(N(CCOC)C(=O)CN2CC=C(c3ccccc3)CC2)c(=O)[nH]c1=O | -9% | 1% | -2% | -11% | 5%
CCc1cc(OC)c(CC(C)N)cc1OC (stereo not drawn) | nt | nt | nt | nt | 8%[99.4 µM]
CCCCn1c(N)c(N(CC(C)C)C(=O)c2cc(Br)c(Br)s2)c(=O)[nH]c1=O | -20% | nt | 13% | 25µM* | -3%
Nc1c(Br)cc2c3c(cccc13)-c1ccccc1-2 | ? | nt | 7% | 11µM* | 1%
Cn1cccc1/C=C1\C(=O)NC(=O)N(CCC2=CCCCC2)C1=O | 3% | 0% | 14% | -5% | 0%
Cc1cc(C(C#N)c2ccc(Cl)cc2)c(Cl)cc1NC(=O)c1cc(I)cc(I)c1O (stereo not drawn) | -1% | nt | 14µM* | -1% | 17%
CC1(O)CCC2C3CCC4=CC(=O)CCC4(C)C3(F)C(O)CC21C (stereo not drawn) | nt | nt | nt | nt | 11%
